# In the supplement of paper PMC11732987, “Enantioselective OTUD7B fragment discovery through chemoproteomics screening and high-throughput optimisation” (Communications Chemistry, 2025):
# A number with no mark means an inactive call.
# Tests used:
# Experiment in all cases: log2 ratio of Biotin-Ahx-Ub-VS probe labelling (fragment/DMSO); higher = less target engagement (more negative = stronger competition), active = hit call of the paper (q ≤ 0.05, log2 ratio ≤ -1)
# Details in all cases: compound concentration: 200 uM; treatment time: 3 h
# OTUD6B = target: T1, OTUD6B (UniProt Q8N6M0)
# T1 sequence (whole entry): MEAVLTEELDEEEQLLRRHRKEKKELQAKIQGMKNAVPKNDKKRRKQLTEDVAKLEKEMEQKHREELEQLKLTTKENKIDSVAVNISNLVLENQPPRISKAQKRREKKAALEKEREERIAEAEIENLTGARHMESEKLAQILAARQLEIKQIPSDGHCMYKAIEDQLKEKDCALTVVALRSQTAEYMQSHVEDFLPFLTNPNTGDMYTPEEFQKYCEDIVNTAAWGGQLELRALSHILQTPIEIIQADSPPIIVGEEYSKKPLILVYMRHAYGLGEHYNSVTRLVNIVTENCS
# How it was run: (§1)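 HEK293T lysate in Tris/CHAPS/IGEPAL buffer with protease inhibitors (495 µg per sample) was given fragment at 200 µM or vehicle for 3 h, in triplicate. It then received Biotin-Ahx-Ub-VS at 0.5 µM final for 1 h. Labelled DUBs were NeutrAvidin-enriched, digested with LysC and trypsin, and run by diaPASEF LC-MS/MS. Values are average log2 fragment/vehicle ratios by unpaired t-test on global-median-normalised Spectronaut quantities of proteins with ≥2 unique peptides.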
# OTUD7B = target: T2, OTUD7B (UniProt Q6GQQ9)
# T2 sequence (whole entry): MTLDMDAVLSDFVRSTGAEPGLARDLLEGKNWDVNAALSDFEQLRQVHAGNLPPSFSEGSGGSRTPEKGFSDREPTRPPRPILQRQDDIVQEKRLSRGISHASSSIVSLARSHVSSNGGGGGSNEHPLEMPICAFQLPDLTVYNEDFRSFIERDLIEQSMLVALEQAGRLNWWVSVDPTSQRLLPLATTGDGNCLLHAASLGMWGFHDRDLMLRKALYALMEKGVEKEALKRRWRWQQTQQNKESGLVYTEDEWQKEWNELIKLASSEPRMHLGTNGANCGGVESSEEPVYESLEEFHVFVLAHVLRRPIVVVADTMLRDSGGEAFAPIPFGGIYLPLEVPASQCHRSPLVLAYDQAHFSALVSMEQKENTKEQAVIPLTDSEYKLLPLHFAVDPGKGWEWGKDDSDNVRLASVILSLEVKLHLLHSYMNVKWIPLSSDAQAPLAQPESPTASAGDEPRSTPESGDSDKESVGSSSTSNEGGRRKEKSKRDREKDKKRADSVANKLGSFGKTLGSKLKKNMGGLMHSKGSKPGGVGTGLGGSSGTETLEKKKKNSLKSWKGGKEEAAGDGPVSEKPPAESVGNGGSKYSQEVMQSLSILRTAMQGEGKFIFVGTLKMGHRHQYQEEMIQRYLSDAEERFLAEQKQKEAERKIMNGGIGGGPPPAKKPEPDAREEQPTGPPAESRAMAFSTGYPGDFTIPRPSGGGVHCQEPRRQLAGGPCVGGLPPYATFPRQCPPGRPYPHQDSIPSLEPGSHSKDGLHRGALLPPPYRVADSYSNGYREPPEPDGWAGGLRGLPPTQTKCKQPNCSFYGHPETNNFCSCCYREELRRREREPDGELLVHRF
# How it was run: as §1
# PRPF8 = PRPF8 (UniProt Q6P2Q9)
# How it was run: as §1
# PSMD7 = target: T3, PSMD7 (UniProt P51665)
# T3 sequence (whole entry): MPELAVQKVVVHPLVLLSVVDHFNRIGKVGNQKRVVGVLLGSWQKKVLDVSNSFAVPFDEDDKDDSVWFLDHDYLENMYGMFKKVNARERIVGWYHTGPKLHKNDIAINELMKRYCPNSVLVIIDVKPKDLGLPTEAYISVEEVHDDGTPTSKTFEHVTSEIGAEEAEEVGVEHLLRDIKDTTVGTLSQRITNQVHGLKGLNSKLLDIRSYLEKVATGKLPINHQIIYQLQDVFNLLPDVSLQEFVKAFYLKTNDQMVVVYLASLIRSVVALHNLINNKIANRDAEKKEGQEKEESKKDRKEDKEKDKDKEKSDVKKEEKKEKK
# How it was run: as §1
# UCHL1 = UCHL1 (UniProt P09936)
# How it was run: as §1
# UCHL3 = target: T4, UCHL3 (UniProt P15374)
# T4 sequence (whole entry): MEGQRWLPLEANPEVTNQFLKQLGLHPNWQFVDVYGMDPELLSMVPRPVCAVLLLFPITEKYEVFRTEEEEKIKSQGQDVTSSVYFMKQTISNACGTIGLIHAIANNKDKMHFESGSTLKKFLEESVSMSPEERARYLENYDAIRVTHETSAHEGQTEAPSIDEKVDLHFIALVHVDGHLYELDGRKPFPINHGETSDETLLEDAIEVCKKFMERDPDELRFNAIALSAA
# How it was run: as §1
# UCHL5 = target: T5, UCHL5 (UniProt Q9Y5K5)
# T5 sequence (whole entry): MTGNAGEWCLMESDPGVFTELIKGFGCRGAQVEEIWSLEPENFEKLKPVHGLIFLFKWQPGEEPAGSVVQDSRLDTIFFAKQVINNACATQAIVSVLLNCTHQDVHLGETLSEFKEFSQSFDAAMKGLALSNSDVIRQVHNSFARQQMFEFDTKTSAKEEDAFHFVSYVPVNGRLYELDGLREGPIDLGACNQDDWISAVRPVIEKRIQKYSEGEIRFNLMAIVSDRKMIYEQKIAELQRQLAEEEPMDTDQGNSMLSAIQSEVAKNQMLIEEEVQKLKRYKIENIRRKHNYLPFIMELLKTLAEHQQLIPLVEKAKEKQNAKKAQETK
# How it was run: as §1
# USP10 = USP10 (UniProt Q14694)
# How it was run: as §1
# USP15 = target: T6, USP15 (UniProt Q9Y4E8)
# T6 sequence (whole entry): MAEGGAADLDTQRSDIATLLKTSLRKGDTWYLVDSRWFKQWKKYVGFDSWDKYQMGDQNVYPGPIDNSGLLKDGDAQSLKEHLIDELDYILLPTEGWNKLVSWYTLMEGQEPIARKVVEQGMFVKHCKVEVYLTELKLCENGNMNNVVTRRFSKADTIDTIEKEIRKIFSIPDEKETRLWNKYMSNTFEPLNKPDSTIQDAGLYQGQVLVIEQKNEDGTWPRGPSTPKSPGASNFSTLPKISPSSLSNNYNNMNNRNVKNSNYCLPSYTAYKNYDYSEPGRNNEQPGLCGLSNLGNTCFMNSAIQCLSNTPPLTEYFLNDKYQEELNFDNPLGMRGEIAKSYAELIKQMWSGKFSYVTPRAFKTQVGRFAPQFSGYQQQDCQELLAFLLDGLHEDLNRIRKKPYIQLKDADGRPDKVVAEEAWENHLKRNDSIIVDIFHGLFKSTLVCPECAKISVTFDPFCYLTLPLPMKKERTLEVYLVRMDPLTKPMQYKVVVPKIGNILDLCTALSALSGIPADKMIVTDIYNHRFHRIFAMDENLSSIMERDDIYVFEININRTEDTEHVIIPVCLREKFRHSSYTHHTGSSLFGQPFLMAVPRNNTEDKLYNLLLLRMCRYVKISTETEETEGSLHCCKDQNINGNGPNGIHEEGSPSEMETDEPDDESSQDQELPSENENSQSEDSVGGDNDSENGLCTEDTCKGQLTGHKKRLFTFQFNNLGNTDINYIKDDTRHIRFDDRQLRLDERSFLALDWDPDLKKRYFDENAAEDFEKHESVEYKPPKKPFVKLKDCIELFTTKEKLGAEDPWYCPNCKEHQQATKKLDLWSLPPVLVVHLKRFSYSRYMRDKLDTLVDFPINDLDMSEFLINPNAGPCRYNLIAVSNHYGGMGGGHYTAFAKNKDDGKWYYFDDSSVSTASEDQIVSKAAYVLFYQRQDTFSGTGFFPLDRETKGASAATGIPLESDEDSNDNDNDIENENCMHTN
# How it was run: as §1
# USP16 = USP16 (UniProt Q9Y5T5)
# How it was run: as §1
# UCHL1, sequence (P09936 whole entry, looked up): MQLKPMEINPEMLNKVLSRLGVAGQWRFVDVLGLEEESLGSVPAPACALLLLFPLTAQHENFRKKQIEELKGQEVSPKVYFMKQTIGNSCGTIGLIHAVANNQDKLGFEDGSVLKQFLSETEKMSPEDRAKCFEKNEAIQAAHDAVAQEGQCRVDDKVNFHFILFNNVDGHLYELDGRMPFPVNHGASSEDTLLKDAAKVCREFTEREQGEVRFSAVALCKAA
# USP16, sequence (Q9Y5T5 whole entry, looked up): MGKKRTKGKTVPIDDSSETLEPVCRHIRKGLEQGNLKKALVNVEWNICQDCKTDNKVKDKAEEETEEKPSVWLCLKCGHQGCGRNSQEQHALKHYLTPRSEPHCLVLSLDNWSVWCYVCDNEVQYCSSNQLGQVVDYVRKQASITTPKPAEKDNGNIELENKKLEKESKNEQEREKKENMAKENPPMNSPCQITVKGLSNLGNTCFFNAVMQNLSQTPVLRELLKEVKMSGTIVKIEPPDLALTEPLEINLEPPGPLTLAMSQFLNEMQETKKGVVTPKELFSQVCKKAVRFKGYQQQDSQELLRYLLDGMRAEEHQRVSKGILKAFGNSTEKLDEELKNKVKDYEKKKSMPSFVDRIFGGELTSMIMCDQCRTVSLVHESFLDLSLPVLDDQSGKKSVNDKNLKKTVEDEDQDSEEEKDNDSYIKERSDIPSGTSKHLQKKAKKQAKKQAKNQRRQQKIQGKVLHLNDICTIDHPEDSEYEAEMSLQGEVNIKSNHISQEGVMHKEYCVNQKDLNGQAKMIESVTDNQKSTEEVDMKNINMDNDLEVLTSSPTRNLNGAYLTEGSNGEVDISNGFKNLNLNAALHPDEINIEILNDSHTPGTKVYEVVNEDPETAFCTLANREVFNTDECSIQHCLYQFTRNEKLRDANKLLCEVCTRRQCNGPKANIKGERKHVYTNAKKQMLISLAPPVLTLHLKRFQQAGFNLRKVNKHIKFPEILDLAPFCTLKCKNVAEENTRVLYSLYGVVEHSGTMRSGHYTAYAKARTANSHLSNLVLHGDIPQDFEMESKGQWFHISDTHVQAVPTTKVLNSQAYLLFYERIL
# USP10, sequence (Q14694 whole entry): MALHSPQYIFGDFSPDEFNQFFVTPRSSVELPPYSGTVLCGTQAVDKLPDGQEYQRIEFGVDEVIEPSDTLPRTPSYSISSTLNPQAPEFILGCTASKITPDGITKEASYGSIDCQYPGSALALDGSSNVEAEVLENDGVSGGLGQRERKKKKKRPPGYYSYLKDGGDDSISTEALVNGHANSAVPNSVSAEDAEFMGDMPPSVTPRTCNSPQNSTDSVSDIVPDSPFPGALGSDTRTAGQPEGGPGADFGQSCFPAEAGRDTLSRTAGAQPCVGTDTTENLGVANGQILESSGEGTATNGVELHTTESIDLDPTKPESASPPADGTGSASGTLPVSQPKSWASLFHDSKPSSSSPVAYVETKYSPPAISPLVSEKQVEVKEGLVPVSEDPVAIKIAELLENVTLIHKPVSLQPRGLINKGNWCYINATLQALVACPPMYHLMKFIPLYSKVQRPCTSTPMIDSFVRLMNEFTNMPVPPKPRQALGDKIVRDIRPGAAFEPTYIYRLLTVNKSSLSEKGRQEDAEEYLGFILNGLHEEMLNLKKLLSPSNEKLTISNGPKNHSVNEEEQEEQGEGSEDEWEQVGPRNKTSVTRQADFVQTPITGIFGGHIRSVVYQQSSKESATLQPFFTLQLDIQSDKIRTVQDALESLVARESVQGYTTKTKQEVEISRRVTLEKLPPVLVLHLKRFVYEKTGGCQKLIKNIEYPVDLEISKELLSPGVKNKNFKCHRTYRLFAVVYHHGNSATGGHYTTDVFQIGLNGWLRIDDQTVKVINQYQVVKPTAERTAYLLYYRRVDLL
smiles,measurement,setting,value
O=C(CCl)N1CCC(S(=O)(=O)c2ccc(F)cc2)CC1,log2 ratio of Biotin-Ahx-Ub-VS probe labelling,OTUD6B,-0.129
same,log2 ratio of Biotin-Ahx-Ub-VS probe labelling,OTUD7B,-0.758
same,log2 ratio of Biotin-Ahx-Ub-VS probe labelling,PRPF8,-0.03
same,log2 ratio of Biotin-Ahx-Ub-VS probe labelling,PSMD7,-0.129
same,log2 ratio of Biotin-Ahx-Ub-VS probe labelling,UCHL1,-1.14 (active)
same,log2 ratio of Biotin-Ahx-Ub-VS probe labelling,UCHL3,0.498
same,log2 ratio of Biotin-Ahx-Ub-VS probe labelling,UCHL5,-0.128
same,log2 ratio of Biotin-Ahx-Ub-VS probe labelling,USP10,-0.175
same,log2 ratio of Biotin-Ahx-Ub-VS probe labelling,USP15,-0.327
same,log2 ratio of Biotin-Ahx-Ub-VS probe labelling,USP16,0.341
